The panel holds about 79,000 compounds, 15% with a hit somewhere; the sample as a whole holds those more often. Active and inactive are the calls of the source. No stated cut-off is given here; in the data, active means growth inhibition above about 70%; inactive means the rest.
Key:
[1] = NCI Yeast Anticancer Drug Screen. Data for the rad52 strain (AID 147);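 further: 0% = growth of vehicle-treated control cultures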; details: S. cerevisiae rad52 mutant growth inhibition, stronger effect = higher value
In short: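 DNA repair-defective yeast; compound exposure; growth scored against vehicle controls.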

[2] = NCI Yeast Anticancer Drug Screen. Data for the wt1 strain (AID 149);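 further: 0% = growth of vehicle-treated wt1 cultures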; details: S. cerevisiae wt1 strain (SPY 50644) growth inhibition, stronger effect = higher value
In short: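 Growth inhibition read against vehicle controls after compound exposure of the wt1 yeast strain.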

[3] = NCI Yeast Anticancer Drug Screen. Data for the rad50EPP+ strain (AID 151);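 further: 0% = growth of vehicle-treated control cultures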; details: S. cerevisiae rad50 mutant strain, stronger effect = higher value
In short: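 rad50EPP+ yeast treated with test compounds. Readout: growth vs vehicle control.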

[4] = NCI Yeast Anticancer Drug Screen. Data for the rad50 strain (AID 155);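 further: 0% = growth of vehicle-only cultures of the same strain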; details: S. cerevisiae rad50 strain growth inhibition, stronger effect = higher value
In short: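 Readout: growth inhibition relative to vehicle-treated cultures. Compound exposure was carried out in a genetically defined yeast strain deficient in DNA damage repair.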

[5] = NCI Yeast Anticancer Drug Screen. Data for the mec2-1 strain (AID 157); details: S. cerevisiae mec2-1 strain, stronger effect = higher value
In short: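 Growth inhibition is read against vehicle-treated controls after compound exposure of the mec2-1 yeast strain, which is defective in DNA damage repair or cell cycle control.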

[6] = NCI Yeast Anticancer Drug Screen. Data for the sgs1 mgt1 strain (AID 161);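 further: 0% = growth of cultures given vehicle only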; details: S. cerevisiae sgs1 mgt1 strain, stronger effect = higher value
In short: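 Growth of a repair-deficient yeast mutant was monitored after compound treatment and expressed as inhibition relative to vehicle-treated cultures.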

[7] = NCI Yeast Anticancer Drug Screen. Data for the CLN2oe strain (AID 163);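 further: 0% = growth of vehicle-only control cultures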; details: S. cerevisiae CLN2oe strain, stronger effect = higher value
In short: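 Compound-treated yeast; growth vs vehicle ctrl = % inhibition. Genetically altered strain (cell-cycle control).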

[8] = NCI Yeast Anticancer Drug Screen. Data for the cln2 rad14 strain (AID 165);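 further: 0% = growth equal to vehicle treated cultures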; details: S. cerevisiae cln2 rad14 strain, stronger effect = higher value
In short: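 Growth inhibition, relative to vehicle-treated controls, is the read-out. The test organism is a yeast strain with defined genetic alterations, cln2 rad14.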

[9] = NCI Yeast Anticancer Drug Screen. Data for the bub3 strain (AID 167); details: S. cerevisiae bub3 mutant strain, stronger effect = higher value
In short: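 Readout: yeast growth inhibition, expressed relative to vehicle-only wells. The test organism is a mutant strain from a panel with lesions in DNA repair or checkpoint genes.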

[10] = NCI Yeast Anticancer Drug Screen. Data for the wt2 strain (AID 169);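 further: 0% = growth of vehicle-treated yeast cultures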; details: S. cerevisiae wt2 strain growth inhibition, stronger effect = higher value
In short: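 Compound exposure of yeast; growth compared with vehicle controls; inhibition reported.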

[11] = NCI Yeast Anticancer Drug Screen. Data for the mlh1 strain (AID 171);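 further: 0% = growth of vehicle-treated control cultures of the same strain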; details: S. cerevisiae mlh1 strain growth inhibition, stronger effect = higher value
In short: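 Compounds are applied to a genetically altered yeast strain, and its growth is compared with that of vehicle-treated cultures to give percent inhibition.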

[12] = NCI Yeast Anticancer Drug Screen. Data for the sgs1 strain (AID 173);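 further: 0% = growth of vehicle-only control cultures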; details: S. cerevisiae sgs1 mutant, stronger effect = higher value
In short: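 Compounds applied to genetically altered yeast; growth compared with vehicle-treated cultures to give % inhibition.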

[13] = NCI Yeast Anticancer Drug Screen. Data for the mlh1 rad18 strain (AID 175); details: S. cerevisiae mlh1 rad18 strain growth inhibition, stronger effect = higher value
In short: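 Cells of a genetically altered yeast strain, deficient in DNA damage repair, were treated with compound. Their growth was then compared with that of vehicle-treated cultures to give inhibition.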

[14] = NCI Yeast Anticancer Drug Screen. Data for the rad18 strain (AID 177); details: S. cerevisiae rad18 mutant growth inhibition, stronger effect = higher value
In short: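 Compounds are applied to a repair-deficient yeast strain, and growth is compared with that of vehicle-treated cultures to give percent inhibition.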

[15] = at 5.0 µM (retest, dose inferred, filed as 0.5)
[16] = at 50.0 µM (retest, dose inferred, filed as 5.0)

Measured: growth inhibition

O=[N+]([O-])c1cc(Cl)ccc1S(=O)(=O)c1ccc(Cl)cc1[N+](=O)[O-]
inactive: [1]; at 1.2 µM -25% | [1]; at 3.7 µM -8% | [1]; at 11.0 µM 40% | [2]; at 1.2 µM -13% | [2]; at 3.7 µM -19% | [2]; at 11.0 µM 0% | [3]; at 1.2 µM -6% | [3]; at 3.7 µM 20% | [3]; at 11.0 µM 55% | [3]; at 100.0 µM 64% | [4]; at 1.2 µM -31% | [4]; at 3.7 µM -21% | [4]; [15] 14% | [4]; at 11.0 µM 41% | [5]; at 1.2 µM -12% | [5]; at 3.7 µM 10% | [5]; [15] 4% | [5]; at 11.0 µM 20% | [6]; [15] 16% | [7]; at 1.2 µM -2% | [7]; at 3.7 µM -4% | [7]; at 11.0 µM 9% | [8]; [15] 13% | [9]; at 1.2 µM -21% | [9]; at 3.7 µM 7% | [10]; at 1.2 µM 0% | [10]; at 3.7 µM 4% | [10]; at 11.0 µM 21% | [11]; at 1.2 µM -3% | [11]; at 3.7 µM 3% | [11]; at 11.0 µM 44% | [12]; at 1.2 µM -3% | [12]; at 3.7 µM 13% | [12]; at 11.0 µM 35% | [13]; [15] 25% | [14]; at 1.2 µM 8% | [14]; at 3.7 µM 9% | [14]; at 11.0 µM 63%
active: [1]; at 33.0 µM 86% | [1]; at 100.0 µM 78% | [2]; at 33.0 µM 85% | [2]; at 100.0 µM 78% | [3]; at 33.0 µM 72% | [4]; at 33.0 µM 90% | [4]; [16] 92% | [4]; at 50.0 µM 76.8% | [4]; at 100.0 µM 81% | [5]; at 33.0 µM 89% | [5]; [16] 93% | [5]; at 50.0 µM 83% | [5]; at 100.0 µM 84% | [6]; [16] 91% | [6]; at 50.0 µM 84.3% | [7]; at 33.0 µM 82% | [7]; at 100.0 µM 79% | [8]; [16] 91% | [8]; at 50.0 µM 79.9% | [9]; [15] 73% | [9]; at 11.0 µM 80% | [9]; at 33.0 µM 93% | [9]; [16] 94% | [9]; at 50.0 µM 83.7% | [9]; at 100.0 µM 90% | [10]; at 33.0 µM 88% | [10]; at 100.0 µM 84% | [11]; at 33.0 µM 85% | [11]; at 100.0 µM 80% | [12]; at 33.0 µM 91% | [12]; at 100.0 µM 84% | [13]; [16] 91% | [13]; at 50.0 µM 80.8% | [14]; at 33.0 µM 91% | [14]; at 100.0 µM 87%
